VDR inhibitor: vitamin D3 receptor (human) inhibition. P11473. VDR-SRC2-3 peptide fluorescence polarization, 2 h. Potency, µM, without a hit: max response, negative = inhibition, actives largely listed as inhibitors. hit rate 0.93% among 400,000
Target sequence (P11473 whole entry, looked up): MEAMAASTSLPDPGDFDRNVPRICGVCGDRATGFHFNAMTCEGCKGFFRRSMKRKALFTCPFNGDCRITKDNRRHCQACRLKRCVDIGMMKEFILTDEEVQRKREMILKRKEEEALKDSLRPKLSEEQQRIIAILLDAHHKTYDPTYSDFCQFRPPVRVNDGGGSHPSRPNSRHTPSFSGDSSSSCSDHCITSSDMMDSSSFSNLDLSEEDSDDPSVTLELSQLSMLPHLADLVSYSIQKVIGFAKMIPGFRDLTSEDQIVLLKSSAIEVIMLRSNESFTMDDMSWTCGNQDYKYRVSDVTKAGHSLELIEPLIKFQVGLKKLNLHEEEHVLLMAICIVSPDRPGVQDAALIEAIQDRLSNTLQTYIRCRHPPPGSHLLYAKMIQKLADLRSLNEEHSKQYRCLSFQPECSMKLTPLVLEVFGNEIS
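Inhibition of the VDR/SRC2-3 peptide interaction is quantified by fluorescence polarization. Compounds (23 nl, pintool) incubate with the reagents for 2 hours at ambient room temperature.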
GCN5L2 inh: inhibitors of human GCN5L2 histone acetyltransferase. Potency, µM (titrated, usually from 58.9 µM), for inactives: at the highest dose activity change, negative = inhibition, most hits filed as inhibitors. hit rate 0.21% among 390,000. Q92830. GCN5L2 HAT assay, ThioGlo1 CoA-SH fluorescence
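Compounds, pin-transferred from DMSO stocks, meet 20nM GCN5L2 for 15 min before the reaction begins with H3(1-25) peptide (75uM) and acetyl-CoA (70uM). Thiol-reactive ThioGlo1 reports CoA release over 20 min at room temperature.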
TrxR1 substrate: is turned over as a substrate by rat TrxR1. O89049. purified TrxR1 substrate turnover, NADPH consumption readout. Potency, µM (titrated, usually from 114 µM), inactives show at the highest dose activity change, negative = substrate turnover. hit rate 0.01% among 390,000; further: nearly all actives have a fitted effect of over 50% in size
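Rat TrxR1, dispensed at 90 nM, was prereduced with 400 uM NADPH (final) for 5 min at ~22 deg C, then incubated with compound 15 min before 400 uM selenite. A first-read NADPH fluorescence drop versus no-compound background flagged substrates.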
rTrxR1 inhibitor: inhibitors of rat thioredoxin reductase 1. O89049. recombinant rTrxR1, NADPH fluorescence consumption, selenite substrate. Potency, µM (titrated, usually from 114 µM), for the others: top-dose activity change, negative = inhibition, actives largely listed as inhibitors. hit rate 1% among 390,000. AID 588453; further: nearly all actives have a fitted effect of over 65% in size
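Rat TrxR1 (90 nM in the dispensed reagent) was pre-reduced with 400 uM NADPH for 5 min at room temperature, then incubated with compound for 15 min. After 400 uM selenite was added, NADPH fluorescence (Ex 340/Em 450 nm) was followed for 8 min.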
* = called active by the depositor; ? = inconclusive; . = not tested or not shown; [ ] = another dose, or the depositor's remark. Most compounds without a hit are left out; they make up all but 1.8% or so of the library. The call rests on the fitted dose curve; in most records, active means well fitted curve in the direction sought with a large enough effect; inconclusive means small, poorly fitted or top-dose-only effect, or another doubt; inactive means no such curve, though single readings can be large; an effect the other way counts as inactive or inconclusive. On the % scale 0 is the no-effect control and ±100 the full control effect; potency means the concentration at half of the fitted maximal effect.

SMILES	VDR inhibitor	GCN5L2 inh	TrxR1 substrate	rTrxR1 inhibitor
Cc1nnc(NC(=O)c2nc(S(=O)(=O)Cc3ccccc3C)ncc2Cl)s1	35.5µM*	-1.7%	7.2%	50.1µM*
CC1CC=CC2C1C(=O)N(Cc1ccccc1)C2c1ccc(-c2ccc(F)cc2)cc1F (configuration not stated)	-14.4%	.	-3.8%	-9.1%
CC1(C)SC2[C@@H](N=CN3CCCCCC3)C(=O)N2[C@H]1C(=O)O (some centres not stated)	-9.1%	35.1%	.	.
CC(C)CN(CC(C)C)S(=O)(=O)c1ccc(C(=O)Nc2sc3c(c2C(N)=O)CC(C)(C)NC3(C)C)cc1	4.7%	-7.3%	-6.2%[57.1 µM]	0.1%[57.1 µM]
COc1cc(CN2CCN(C(=O)CC(C)C)CC2)cc(OC)c1O	-4.3%	-9.0%	4.6%	7.94µM*
CC(C)(C)C1CCc2onc(C(=O)Nc3sc4c(c3C(N)=O)CCCC4)c2C1 (configuration not stated)	79.4µM*	-13.3%	-2.1%	1.9%
COCc1cc(=O)[nH]c(SCCS(=O)(=O)c2ccc(Cl)cc2Cl)n1	?	-8.3%	5.9%	1.26µM*
CCC1Oc2ccc(C)cc2N(CC(=O)N(Cc2ccc(C)o2)C2CCCC2)C1=O (configuration not stated)	?	-5.1%	-1.4%	25.1µM*
OC(CBr)C[n+]1cc(Br)cc2ccccc21 (configuration not stated)	.	.	-1.6%	8.1%
NC(=O)OC[C@H](O)COc1ccc(Cl)cc1	-7.6%	14.1µM*	.	.
CCCCCCCCCCC/C=C\C/C=C\CCCC(=O)O	-0.9%	5.1%	.	.
Cc1sc2nc(C(C)C)nc(SCC(=O)N3CCN(C(=O)c4ccco4)CC3)c2c1C	20.6%	-6.5%	-0.2%[57.1 µM]	15.8µM*
Cc1cc(-n2c(C)nc3ccccc3c2=O)ccc1NC(=O)c1cccc([N+](=O)[O-])c1C	4.8%	-2.9%	4.2%[57.1 µM]	19.4%[57.1 µM]
O=C(Nc1ccc(F)cc1)c1nc(SCc2ccccc2F)ncc1Cl	8.0%	-11.5%	-2.4%	18.5%
CC(=O)Nc1ccc(/C=C/c2ccnc3ccccc23)cc1[N+](=O)[O-]	.	.	-3.6%	14.9%
Cc1ccc(/C=C/C(=O)NCCc2ccccc2)o1	70.8µM*	-3.7%	5.5%	14.1µM*
O=c1[nH]c(Nc2ccc(F)cc2)cc2ccccc12	-13.0%	-7.6%	32.3%	11.2µM*
CCCCS(=O)(=O)c1oc(-c2cccs2)nc1S(=O)(=O)c1ccc(F)cc1	10µM*	-12.2%	11.7%	0.708µM*
O=C(O)CCC(=O)Nc1ccccc1Oc1ccccc1	79.4µM*	-6.2%	12.1%	30.4%[57.1 µM]
O=C1C=C(Nc2ccccc2)C(=O)c2ccccc21	4.4%	1.5%	0.7%[57.1 µM]	3.6%[57.1 µM]
Cc1ccccc1N/N=C/c1sc(=O)n(Cc2cccc(C(=O)O)c2)c1Cl	?	-5.1%	1.1%	50.1µM*
Cc1nc2scc(-c3ccco3)c2c(=O)n1/N=C/N(C)C	3.2%	3.1%	11.0%	31.6µM*
CCCCN(C(=O)/C=C/c1ccco1)c1c(N)n(CCC)c(=O)[nH]c1=O	-7.2%	-18.8%	-13.5%	-8.2%[57.1 µM]
O=C(O)c1cc2ccccc2c(Cc2cc3ccccc3c(C(=O)O)c2O)c1O (tested in a mixture with another compound)	14.1µM*	-20.7%[21.4 µM]	.	.
CCOC(=O)c1sc2nc(-c3ccco3)c3c(c2c1N)CC(C)(C)OC3	?	-15.7%	-6.5%	7.94µM*
SMILES	VDR inhibitor	GCN5L2 inh	TrxR1 substrate	rTrxR1 inhibitor
CCc1ccccc1N(C)C	.	.	5.0%	23.3%
O=Cc1ccc(CS)cc1	.	.	-5.5%	16.7%[0.0914 µM]
Cc1ccc(C(c2nnnn2C2CCCCC2)N2CCN3CCCC3C2)cc1 (configuration not stated)	-7.8%	0.891µM*	-6.3%	-16.1%
COc1ccc(NC(=S)NC(NC(=O)/C=C/c2ccccc2)C(Cl)(Cl)Cl)cc1 (configuration not stated)	9.3%	1µM*	-6.8%	24.4%[57.1 µM]
O=C(/C=C/c1ccccc1)CCN1CCCCC1	28.2µM*	.	-5.5%[57.1 µM]	?
O=C(O)Cc1ccc(O)c(O)c1	-1.7%	-11.7%	8.8%[57.1 µM]	7.52µM*

High-throughput results: PubChem, National Center for Advancing Translational Sciences (NCATS)
